Inconclusive results are not listed. Activity calls are given as the source filed them. Unless noted, calls follow the shape of the dose curve; as a rule, active = well fitted curve in the direction sought with a large enough effect in the repeat runs; inconclusive = weak or mixed curves; inactive = no such curve, though single readings can be large; an effect the other way counts as inactive or inconclusive.
Tests used:
[1] = qHTS assay to identify small molecule antagonists of the sonic hedgehog signaling (Shh) pathway (AID 1259369; calls by dose curve; also: nearly all actives have a fitted effect of over 45% in size; also: potency is read from the fitted curve at half-maximal effect)
Outline: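 Gli1 transcriptional reporter (firefly Luc) in NIH/3T3 background, conditioned-medium activated. 24hr exposure, luminescence endpoint.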

[2] = molecular target: Estrogen receptor beta (Homo sapiens) (UniProt Q92731); assay: qHTS assay to identify small molecule agonists of the estrogen receptor beta (ER-beta) signaling pathway (AID 1259377; active = well fitted activation curve with a large enough effect in the signal ratio in the repeat runs, not every such curve was filed as active; the % refers to the signal ratio)
Sequence of Estrogen receptor beta (Homo sapiens) (Q92731 whole entry, looked up): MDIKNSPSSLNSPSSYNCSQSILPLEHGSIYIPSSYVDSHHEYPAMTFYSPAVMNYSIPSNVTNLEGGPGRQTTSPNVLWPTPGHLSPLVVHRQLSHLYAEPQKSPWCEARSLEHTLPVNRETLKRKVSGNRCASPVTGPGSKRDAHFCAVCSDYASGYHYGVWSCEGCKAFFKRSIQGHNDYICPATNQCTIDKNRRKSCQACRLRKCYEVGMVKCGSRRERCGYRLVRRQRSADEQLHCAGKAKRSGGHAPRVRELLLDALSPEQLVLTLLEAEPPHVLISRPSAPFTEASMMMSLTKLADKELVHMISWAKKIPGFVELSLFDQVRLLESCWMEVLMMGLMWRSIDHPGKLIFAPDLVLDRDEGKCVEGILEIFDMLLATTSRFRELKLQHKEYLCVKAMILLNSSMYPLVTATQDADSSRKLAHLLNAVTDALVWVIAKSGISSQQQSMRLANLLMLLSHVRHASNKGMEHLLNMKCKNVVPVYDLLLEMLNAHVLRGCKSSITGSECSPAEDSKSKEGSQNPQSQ
Outline: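 Beta-lactamase reporter readout: fluorescence of LiveBLAzer B/G FRET substrate after 2 h at room temperature, following 16 h compound treatment of ER-beta-UAS-bla HEK293T cells at 37C in 2% charcoal-stripped FBS medium.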

[3] = molecular target: Estrogen receptor beta (Homo sapiens) (UniProt Q92731); assay: qHTS assay to identify small molecule antagonists of the estrogen receptor beta (ER-beta) signaling pathway (AID 1259378; active = well fitted inhibition curve with a large enough effect in the signal ratio in the repeat runs, not every such curve was filed as active; the % refers to the signal ratio; also: potency is read from the fitted curve at half-maximal effect)
Outline: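 ER-beta-UAS-bla HEK293T cells in 2% charcoal-stripped FBS medium treated with compound plus 1nM final 17-beta-estradiol for 16 hr at 37C. Beta-lactamase reporter read by FRET substrate fluorescence after 2 hours at room temperature.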

[4] = qHTS assay to identify small molecule agonists of the androgen receptor (AR) signaling pathway in the presence of an antagonist - cell viability counter screen (AID 1259379); also: nearly all actives have a fitted effect of over 25% in size; also: potency is read from the fitted curve at half-maximal effect;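 as to activity change, negative = cytotoxicity: MDA-kb2 human breast cancer cells carrying an MMTV luciferase reporter; series mostly up to about 92 µM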
Outline: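 Counter screen for cell viability run in parallel with the AR agonist-mode luciferase assay. MDA-kb2 cells were co-treated with nilutamide (3.0uM final) and compounds, then incubated 16 hr at 37C, and CellTiter-Fluor fluorescence was measured.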

[5] = qHTS assay to identify small molecule agonists of the estrogen receptor beta (ER-beta) signaling pathway - cell viability counter screen (AID 1259380); also: nearly all actives have a fitted effect of over 30% in size; also: potency is read from the fitted curve at half-maximal effect
Outline: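 In this qHTS counter screen, HEK293T cells carrying an ER-beta/UAS beta-lactamase reporter, grown in 2% charcoal-stripped FBS, received compound for 16 hr; ATP-based CellTiter-Glo luminescence was then read after 30 min at room temperature.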

[6] = qHTS assay to identify small molecule antagonists of the estrogen receptor beta (ER-beta) signaling pathway - cell viability counter screen (AID 1259382); also: nearly all actives have a fitted effect of over 55% in size; also: potency is read from the fitted curve at half-maximal effect; as to activity change, negative = cytotoxicity: series mostly up to about 92 µM
Outline: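 HEK293T ER-beta-UAS-bla, 2% charcoal-stripped FBS; compounds + 1nM E2 16 hr 37C; CellTiter-Glo luminescence, 30 min RT.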

[7] = qHTS assay to identify small molecule agonists or antagonists of the thyroid stimulating hormone receptor (TSHR) signaling pathway - wild type cell line counter screen (AID 1259384; calls by dose curve)
Outline: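 Wild-type Hek293 cells, 800/well, 18 h at 37C, then compound with Ro20-1724 for 30 min RT. cAMP by HTRF (cAMP-d2/anti-cAMP cryptate), 1 h RT, fluorescence read. 15 concentrations, triplicates.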

[8] = molecular target: Thyrotropin receptor (Homo sapiens) (UniProt P16473); assay: qHTS assay to identify small molecule antagonists of the thyroid stimulating hormone receptor (TSHR) signaling pathway (AID 1259385; calls by dose curve; also: nearly all actives have a fitted effect of over 20% in size)
Sequence of Thyrotropin receptor (Homo sapiens) (P16473 whole entry, looked up): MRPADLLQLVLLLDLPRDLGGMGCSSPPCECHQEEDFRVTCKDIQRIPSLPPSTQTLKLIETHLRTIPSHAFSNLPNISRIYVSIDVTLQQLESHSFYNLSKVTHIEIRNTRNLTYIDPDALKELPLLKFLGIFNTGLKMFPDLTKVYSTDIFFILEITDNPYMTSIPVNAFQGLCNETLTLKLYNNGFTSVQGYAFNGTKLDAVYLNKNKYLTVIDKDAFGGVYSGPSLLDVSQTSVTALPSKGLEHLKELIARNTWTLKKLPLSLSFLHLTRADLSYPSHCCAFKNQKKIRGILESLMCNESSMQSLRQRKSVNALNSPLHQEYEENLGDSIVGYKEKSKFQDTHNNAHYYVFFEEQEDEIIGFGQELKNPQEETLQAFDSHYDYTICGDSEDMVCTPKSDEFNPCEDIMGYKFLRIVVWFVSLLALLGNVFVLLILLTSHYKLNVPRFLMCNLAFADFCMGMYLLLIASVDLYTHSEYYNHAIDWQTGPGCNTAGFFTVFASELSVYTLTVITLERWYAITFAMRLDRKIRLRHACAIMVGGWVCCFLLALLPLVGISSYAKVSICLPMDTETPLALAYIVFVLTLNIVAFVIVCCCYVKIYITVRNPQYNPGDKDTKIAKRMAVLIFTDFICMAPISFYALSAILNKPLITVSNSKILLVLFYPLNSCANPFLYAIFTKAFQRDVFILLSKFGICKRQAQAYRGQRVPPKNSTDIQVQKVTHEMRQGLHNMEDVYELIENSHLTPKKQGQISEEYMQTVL
Outline: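 TSHR-HEK293 cells (800/well) plated 18 h, then compounds with Ro20-1724 and TSH at 1.5 ng/mL final, 30 min at room temperature. cAMP quantified by HTRF (cAMP-d2/anti-cAMP-cryptate, 1 h); 15 concentrations in triplicate.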

[9] = qHTS assay to identify small molecule agonists of the estrogen receptor alpha (ER-alpha) signaling pathway in the presence of an antagonist - cell viability counter screen (AID 1259386);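 also: cells exposed to compounds for 22 h at 37 °C before the viability read; nearly all actives have a fitted effect of over 30% in size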; also: potency is read from the fitted curve at half-maximal effect; as to activity change, negative = cytotoxicity: series mostly up to about 92 µM
Outline: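 Steps: 5-day stripped-FBS culture; seed and incubate 24hr; add ICI-182,780 (10.0nM final); pin 15-point compound titration; incubate 22hr at 37C; add CellTiter-Fluor at 21hr; read fluorescence.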

[10] = molecular target: Progesterone receptor (Homo sapiens) (UniProt P06401); assay: qHTS assay to identify small molecule agonists of the progesterone receptor (PR) signaling pathway (AID 1346784; calls by dose curve; also: nearly all actives have a fitted effect of over 30% in size; also: potency is read from the fitted curve at half-maximal effect)
Sequence of Progesterone receptor (Homo sapiens) (P06401 whole entry, looked up): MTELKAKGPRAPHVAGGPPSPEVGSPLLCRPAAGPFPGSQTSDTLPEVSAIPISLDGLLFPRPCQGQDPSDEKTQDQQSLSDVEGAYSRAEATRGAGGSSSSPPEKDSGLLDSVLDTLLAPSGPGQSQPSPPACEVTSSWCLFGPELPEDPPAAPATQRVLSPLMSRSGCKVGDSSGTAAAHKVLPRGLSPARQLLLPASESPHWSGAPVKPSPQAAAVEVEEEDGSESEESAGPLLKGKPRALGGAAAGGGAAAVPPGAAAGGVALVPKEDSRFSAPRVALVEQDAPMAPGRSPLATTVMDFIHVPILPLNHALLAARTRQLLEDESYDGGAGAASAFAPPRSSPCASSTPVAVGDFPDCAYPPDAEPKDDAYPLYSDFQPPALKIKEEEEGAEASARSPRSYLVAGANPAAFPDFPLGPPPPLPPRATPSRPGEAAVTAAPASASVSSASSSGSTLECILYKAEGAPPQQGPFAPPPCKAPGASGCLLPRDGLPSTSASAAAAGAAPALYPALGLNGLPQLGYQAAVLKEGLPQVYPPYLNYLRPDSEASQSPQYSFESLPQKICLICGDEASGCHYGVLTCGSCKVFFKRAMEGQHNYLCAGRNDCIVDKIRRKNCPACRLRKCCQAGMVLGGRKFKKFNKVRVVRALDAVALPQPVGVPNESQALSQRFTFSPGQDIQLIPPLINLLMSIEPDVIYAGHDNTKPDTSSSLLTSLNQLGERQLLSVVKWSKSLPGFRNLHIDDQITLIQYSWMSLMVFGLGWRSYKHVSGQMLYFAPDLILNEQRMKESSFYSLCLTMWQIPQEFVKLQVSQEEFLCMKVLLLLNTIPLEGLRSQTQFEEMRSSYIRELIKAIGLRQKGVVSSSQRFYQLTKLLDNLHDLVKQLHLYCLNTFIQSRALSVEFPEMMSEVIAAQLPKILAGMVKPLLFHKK
Outline: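 HEK 293T PR-UAS-bla reporter cells, 2% charcoal-stripped FBS; 6 hr settle at 37C/5% CO2, compound (DMSO) 16 hr, LiveBLAzer B/G FRET substrate 2 hr RT, fluorescence intensity read.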

[11] = molecular target: Progesterone receptor (Homo sapiens) (UniProt P06401); assay: qHTS assay to identify small molecule antagonists of the progesterone receptor (PR) signaling pathway (AID 1346795; active = well fitted inhibition curve with a large enough effect in the signal ratio in the repeat runs, not every such curve was filed as active; the % refers to the signal ratio)
Outline: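 Beta-lactamase reporter, HEK293T PR-UAS-bla line; 2% charcoal-stripped FBS; 6 hr pre-incubation, 37C/5% CO2. Compound + R5020 1 nM final, 16 hr. LiveBLAzer B/G FRET substrate, 2 hr RT; fluorescence intensity read.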

[12] = qHTS assay to identify small molecule antagonists of the TGF-beta/Smad signaling pathway - cell viability counter screen (AID 1346824); also: nearly all actives have a fitted effect of over 50% in size
Outline: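 SBE-bla HEK 293T cells, incubated overnight, then compound plus 0.25 ng/mL TGF-beta1 (stock added) for 5 hr at 37 C. Viability was read in the same wells by CellTiter-Glo luminescence after 30 min at room temperature.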

[13] = qHTS assay to identify small molecule agonists of the TGF-beta/Smad signaling pathway - cell viability counter screen (AID 1346829); also: top concentration of the series differs between compounds; nearly all actives have a fitted effect of over 45% in size
Outline: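 Same-well cytotoxicity: CellTiter-Glo added after the 2 hr room-temperature beta-lactamase substrate step, luminescence measured 30 min later; cells had 5 hr of compound at 37 C.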

[14] = qHTS assay to identify small molecule agonists of the TGF-beta/Smad signaling pathway (AID 1346859; active = well fitted activation curve with a large enough effect in the signal ratio in the repeat runs, not every such curve was filed as active; the % refers to the signal ratio; also: series mostly up to about 77 µM)
Outline: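 Read-out: fluorescence at 460 and 530 nm (405 nm excitation) after a 2 hr room-temperature incubation with beta-lactamase FRET substrate. SBE-bla HEK 293T cells had been treated with test compounds for 5 hr at 37 C.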

[15] = molecular target: Androgen receptor (Homo sapiens) (UniProt P10275); assay: qHTS assay to identify small molecule agonists of the androgen receptor (AR) signaling pathway in the presence of an antagonist (AID 1259381; calls by dose curve; also: nearly all actives have a fitted effect of over 15% in size; also: potency is read from the fitted curve at half-maximal effect)
Sequence of Androgen receptor (Homo sapiens) (P10275 whole entry, looked up): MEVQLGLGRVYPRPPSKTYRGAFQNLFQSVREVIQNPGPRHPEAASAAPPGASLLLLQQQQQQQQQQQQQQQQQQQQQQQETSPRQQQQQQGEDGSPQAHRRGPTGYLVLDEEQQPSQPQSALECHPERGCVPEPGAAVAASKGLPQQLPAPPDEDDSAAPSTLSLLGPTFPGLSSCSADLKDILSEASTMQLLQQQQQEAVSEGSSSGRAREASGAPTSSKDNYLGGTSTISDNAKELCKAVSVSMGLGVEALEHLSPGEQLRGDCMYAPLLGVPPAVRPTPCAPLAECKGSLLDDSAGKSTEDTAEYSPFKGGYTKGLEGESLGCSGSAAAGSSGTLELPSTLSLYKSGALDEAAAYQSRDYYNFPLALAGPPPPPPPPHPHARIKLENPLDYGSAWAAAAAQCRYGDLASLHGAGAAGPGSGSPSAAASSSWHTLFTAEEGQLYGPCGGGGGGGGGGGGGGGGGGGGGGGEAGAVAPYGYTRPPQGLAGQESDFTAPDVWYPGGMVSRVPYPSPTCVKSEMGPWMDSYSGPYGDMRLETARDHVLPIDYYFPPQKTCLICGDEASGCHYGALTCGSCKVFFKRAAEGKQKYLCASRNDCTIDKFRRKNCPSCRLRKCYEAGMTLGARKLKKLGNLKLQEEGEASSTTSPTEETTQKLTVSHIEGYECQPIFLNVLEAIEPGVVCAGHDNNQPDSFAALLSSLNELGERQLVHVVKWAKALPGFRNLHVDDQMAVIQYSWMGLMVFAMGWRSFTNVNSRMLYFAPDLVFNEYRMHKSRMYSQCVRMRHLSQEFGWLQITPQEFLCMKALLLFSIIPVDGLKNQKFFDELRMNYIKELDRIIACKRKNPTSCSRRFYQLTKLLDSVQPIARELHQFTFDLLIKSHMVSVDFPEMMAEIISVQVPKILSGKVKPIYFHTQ
Outline: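 AR antagonist background: nilutamide 3.0uM final. Cell line: MDA-kb2, MMTV-driven luciferase, responsive to both AR and GR. Exposure 16hr, 37C, no CO2; ONE-Glo luminescence.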

[16] = qHTS assay to identify small molecule antagonists of the progesterone receptor (PR) signaling pathway - cell viability counter screen (AID 1346798); also: series mostly up to about 92 µM; nearly all actives have a fitted effect of over 50% in size
Outline: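 Luminescence readout (CellTiter-Glo, 30 min, RT) of viability in PR-UAS-bla HEK293T cells exposed to compound and R5020 agonist for 16 hr at 37C, 5% CO2; run in the same wells as the beta-lactamase reporter read.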

[17] = qHTS assay to identify small molecule agonists of the progesterone receptor (PR) signaling pathway - cell viability counter screen (AID 1346799; calls by dose curve; also: nearly all actives have a fitted effect of over 45% in size; also: potency is read from the fitted curve at half-maximal effect)
Outline: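 HEK293T PR-UAS-bla, 3,000 cells/well, 2% charcoal-stripped FBS; 6 h settle, compound 16 h at 37C/5% CO2; LiveBLAzer 2 h RT, then CellTiter-Glo 30 min RT, luminescence read.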

[18] = molecular target: Thyrotropin-releasing hormone receptor (Homo sapiens) (UniProt P34981); assay: qHTS assay to identify small molecule antagonists of the thyrotropin-releasing hormone receptor (TRHR) signaling pathway (AID 1346877; active = well fitted inhibition curve with a large enough effect in the repeat runs, not every such curve was filed as active; also: series mostly up to about 51 µM)
Sequence of Thyrotropin-releasing hormone receptor (Homo sapiens) (P34981 whole entry, looked up): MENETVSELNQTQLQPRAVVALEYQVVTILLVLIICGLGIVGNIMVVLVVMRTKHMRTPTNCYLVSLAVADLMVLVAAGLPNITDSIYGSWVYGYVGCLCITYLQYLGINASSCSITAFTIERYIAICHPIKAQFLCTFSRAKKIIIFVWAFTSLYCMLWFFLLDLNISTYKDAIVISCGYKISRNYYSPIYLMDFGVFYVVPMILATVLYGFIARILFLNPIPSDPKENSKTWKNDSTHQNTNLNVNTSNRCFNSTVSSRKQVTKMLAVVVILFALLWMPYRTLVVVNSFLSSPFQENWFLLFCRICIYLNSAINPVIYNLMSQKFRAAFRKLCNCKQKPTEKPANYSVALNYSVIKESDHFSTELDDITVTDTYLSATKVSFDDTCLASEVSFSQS
Outline: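 Human TRHR in HEK293 cells; inhibition of the intracellular calcium rise triggered by 1 nM TRH was followed by fluorescence over 3 min. Compounds were run at 15 concentrations, three replicates each.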

[19] = molecular target: Thyrotropin-releasing hormone receptor (Homo sapiens) (UniProt P34981); assay: qHTS assay to identify small molecule agonists of the thyrotropin-releasing hormone receptor (TRHR) signaling pathway (AID 1346891; calls by dose curve;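 also: HEK293 cells expressing TRHR with calcium dye readout; series mostly up to about 58 µM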)
Outline: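 HEK293/TRHR cells, 1500 per well, 18 h 37 °C; Ca dye 2 h 37 °C; pin-tool compound addition (agonist mode); kinetic fluorescence 3 min, 1 s reads; 15 concentrations, triplicate.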

[20] = molecular target: Estrogen receptor (Homo sapiens) (UniProt P03372); assay: qHTS assay to identify small molecule agonists of the estrogen receptor alpha (ER-alpha) signaling pathway in the presence of an antagonist (AID 1259383; calls by dose curve; also: top concentration of the series differs between compounds; nearly all actives have a fitted effect of over 15% in size)
Sequence of Estrogen receptor (Homo sapiens) (P03372 whole entry, looked up): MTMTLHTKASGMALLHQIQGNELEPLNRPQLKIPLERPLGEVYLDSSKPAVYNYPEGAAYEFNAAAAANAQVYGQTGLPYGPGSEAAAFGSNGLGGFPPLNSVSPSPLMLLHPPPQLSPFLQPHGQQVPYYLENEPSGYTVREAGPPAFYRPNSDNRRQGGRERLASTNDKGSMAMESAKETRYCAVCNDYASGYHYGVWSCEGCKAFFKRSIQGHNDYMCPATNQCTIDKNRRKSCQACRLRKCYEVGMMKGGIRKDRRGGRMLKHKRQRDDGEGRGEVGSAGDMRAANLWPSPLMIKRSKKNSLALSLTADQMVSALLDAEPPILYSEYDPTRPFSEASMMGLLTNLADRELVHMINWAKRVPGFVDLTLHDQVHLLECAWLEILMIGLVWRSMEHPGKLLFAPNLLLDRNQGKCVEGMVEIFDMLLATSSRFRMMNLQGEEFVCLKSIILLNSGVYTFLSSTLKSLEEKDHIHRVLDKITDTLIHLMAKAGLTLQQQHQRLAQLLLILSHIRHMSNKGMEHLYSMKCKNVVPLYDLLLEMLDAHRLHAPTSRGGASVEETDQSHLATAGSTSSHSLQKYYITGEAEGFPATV
Outline: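 ER-alpha agonism measured under antagonist challenge: 10.0nM ICI-182,780 (final) plus compound, 15 concentrations, 22hr, VM7Luc4E2 ERE-luciferase cells. Read by luminescence.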
% is scaled to controls: 0 for no effect and ±100 for the full control effect.

CC(C)(O)c1ccc(CNC(=O)c2cccnc2Oc2ccc(F)cc2)cc1
active: Potency [1] 0.273 µM
inactive: Potency [2] | Potency [3] | Potency [4] | Potency [5] | Potency [6] | Potency [7] | Potency [8] | Potency [9] | Potency [10] | Potency [11] | Potency [12] | outcome [13] | Potency [14]

OC(CN1CCC(Cc2ccc(F)cc2)CC1)c1ccc(Cl)cc1 (stereo unspecified)
active: Potency [1] 23.7 µM
inactive: Potency [2] | Potency [3] | Potency [5] | Potency [15] | Potency [6] | Potency [9] | Potency [16] | Potency [17] | Potency [12] | outcome [13] | outcome [18] | Potency [19]

CC(C)Nc1ccc(NC(C)C)c2c1C(=O)c1ccccc1C2=O
inactive: Potency [1] | Potency [2] | Potency [3] | Potency [6] | Potency [7] | Potency [10] | Potency [17] | outcome [13] | Potency [14]
active: Potency [4] 11.3 µM | Potency [9] 11.3 µM

Nc1ncn([C@H]2C[C@H](O)[C@@H](CO)O2)c(=O)n1
inactive: Potency [1] | Potency [2] | Potency [4] | Potency [5] | Potency [6] | Potency [9] | Potency [10] | Potency [16] | Potency [17] | Potency [12] | outcome [13] | Potency [14] | Potency [19]

C/C=C/C(=O)CC
active: Potency [1] 5.9 µM
inactive: activation [2] -1.08% [at 19 µM] | activity change, negative = cytotoxicity [4] 0.797% [at 19 µM] | activity change, negative = cytotoxicity [5] 5.9% [at 19 µM] | activity change, negative = cytotoxicity [6] 2.99% [at 19 µM] | cAMP activity change [7] -0.0314% [at 18.9 µM, hits give high values] | activity change, negative = inhibition [8] 0.568% [at 19 µM] | activity change, negative = cytotoxicity [9] 2.64% [at 19 µM] | activity change, negative = inhibition [11] -21.4% [at 18.9 µM] | activity change, negative = cytotoxicity [17] -14.3% [at 19 µM] | viability change, negative = cytotoxic [12] -21.1% [at 15.8 µM] | activity change, negative = cytotoxicity [13] -6.07% [at 15.8 µM] | activation [14] 4.38% [at 15.8 µM] | activity, negative = inhibition [18] -0.562% [at 10.5 µM] | activation [19] -0.663% [at 11.8 µM]

CCCNCC(O)COc1ccccc1C(=O)CCc1ccccc1 (stereo unspecified)
active: Potency [1] 4.73 µM | Potency [5] 26.6 µM | Potency [6] 23.7 µM
inactive: Potency [2] | Potency [4] | Potency [7] | Potency [9] | Potency [10] | Potency [16] | Potency [12] | outcome [13] | Potency [14] | outcome [18] | Potency [19]

CCC(=O)O[C@]1(C(=O)CCl)[C@@H](C)C[C@H]2[C@@H]3CCC4=CC(=O)C=C[C@]4(C)[C@@]3(F)[C@@H](O)C[C@@]21C
active: Potency [3] 29.8 µM | Potency [15] 0.0007 µM | Potency [10] 0.0009 µM
inactive: Potency [1] | Potency [2] | Potency [4] | Potency [6] | Potency [20] | Potency [7] | Potency [9] | Potency [11] | Potency [16] | Potency [17] | Potency [12] | outcome [13] | Potency [14] | Potency [19]

CN(Cc1ccc(C(C)(C)C)cc1)Cc1cccc2ccccc12
active: Potency [5] 26.6 µM | Potency [6] 23.7 µM | Potency [17] 10.6 µM
inactive: Potency [1] | Potency [2] | Potency [4] | Potency [20] | Potency [9] | Potency [10] | Potency [11] | outcome [13] | Potency [14] | outcome [18] | Potency [19]

— PubChem BioAssay (Tox21)
